Measurements published in PubChem BioAssay AID1347426 (Functional Genomics Laboratory (NCATS/FGL), 2020).
The campaign covered roughly 31,000 sequences. About 1,400 (4.5%) were called active. The sample as a whole holds a higher share of actives than the screen did. Unmarked numbers belong to inactive results.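 Rule for the calls: active = median seed-adjusted z-score above 1 or below -1; inactive = the rest.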

Assay: Novel Modifiers of Survival Motor Neuron (SMN) Protein: Gene Identification via Genome-wide siRNA Screen;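 note: luminescence tracks full-length SMN protein made from the SMN2 reporter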
Conditions: HEK293T SMN2-luciferase reporter, siRNA knockdown, 72 h; actives lie on both sides
Method in brief: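 Steps: spot 1 pmol siRNA, add Lipofectamine RNAiMax in serum-free DMEM, seed HEK293T SMN2–luciferase reporter cells; incubate 72 h at 37 °C; add ONE-Glo; normalize luminescence to control siRNA, log10, MAD. Candidates: |MAD| > 1.0.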

Sequence	median seed-adjusted z-score
CGGUGGGAUGGGAACGAAATT against DRAP1	1.08 (active)
GCAAAGCUCUAAAGCCCAATT against TXNDC12	-0.154
GAAAAACGGUGACCGUCAATT against MYO9B	-0.0287
GAUGUGAAAUGGAGAAGUATT against KLF5	-0.338
GGUGAAUAUUUAUCGUCUATT against CHD1	-1.03 (active)
GCAACUCCAUGUUUCAUAATT against PRMT1	-0.596
CGGGUACUGCUACACCUUUTT against SLC22A8	0.175
CCAUGAUCCUGAUAGGCAATT against PLAT	0.246
CACCCAACACCAAACUGUATT against HSPB6	0.394
CGACCGCACCUGGAAUGAATT against PLA2G4D	-0.233
GUAAUACGAGGAAAUAGUATT against SNRPG	-3.09 (active)
CUACCAGCCCUACACCAUUTT against CCL1	0.537
GGGAAACGAUAUUCAUACATT against ADAMTS19	-0.39
GAACAACACGACCAACAGATT against PRKD2	0.00493
GCAAAGACCAUAAGAUUUATT against MYST1	0
GAGUUCCUCUGGUCACUAUTT against TTC18	-1.15 (active)
GAGUUCGUCGAAUCCCAAATT against SETMAR	0.191
GGAUGAUAGAGGAAUUGUATT against SKIV2L2	0.642
UCCUAAAUGUGACCCGGUATT against ZMYND19	0.369
CGAUUAUUGUGAGCCUAAUTT against JAG1	-0.32
CCGCUUGACUAUGAGCUCATT against TTC7A	-0.303
GAUCCUAAUAUGAAGUUAUTT against FUBP1	-1.52 (active)
UGCGCAACCUUAAGAACAATT against PRAF2	-0.326
CACCAGGUCUGGAUAUUGATT against SF3A1	-1.09 (active)
CCCAGGAACUGCUAACGAATT against SETMAR	0.191
GGAUGACUACAGGCAAGAATT against GPA33	0.138
CGACCCUUGAAGUUCAAUATT against EFTUD2	-1.25 (active)

Sequence	median seed-adjusted z-score
CGAUAGCACCUUCCUGUUUTT against GALT	0.484
GGUUUGAAAUUCUAACAAATT against TXNDC6	0.156
AUGGUUACCUGUUCACCUATT against SLC7A10	-0.732
CCACCUUCGAUGUUCCCAUTT against HMG20B	0.231
GGGUGAAGUCUCUCAAGAATT against LLGL1	-1.13 (active)
CGGGUACAAGGAUUGGUUUTT against ROM1	0.41
GAACAUCGUUAUAAGUUGATT against CNTN3	0.732
CCUCGAUUCUUAAAGACGATT against RELN	0.207
CCAUGCUGUCUAUAGCCUATT against TRPC5	-1.14 (active)
GGUUGCUAUCAAUACCCUUTT against SLC22A18	-0.654
GCAACCUUCUAACUACGGUTT against HNRNPA2B1	1.33 (active)
GAAGUUCGGUCGAACCACATT against CST5	0.466
GCUUUGACCUUCUUAGCAATT against SMARCAL1	-0.145
GGAUGUCUAGAUUACAUUUTT against PDE12	0.422
CCAAGCAAAUAGUAGAAGATT against CYLC1	0.177
GGAACGCAGUCAGAUUUGATT against CA5B	0.317
GCCUAUCAAUUGUUCGGGATT against TTF1	1.76 (active)
AGCUCAUAGCUGACCCAGATT against ZC3H3	-0.622
GCUCAACUCUUAUUAGUCATT against ZNF485	0.445
GGUGGAUGGUAAUAAGGAATT against CTPS2	1.08 (active)
AAGACAAGCUAAAAAUGAUTT against YWHAE	1.38 (active)
CGAGGACGAUGACUGCUUATT against LRP8	-0.547
GUGCAUGCAGGAGAAGUCATT against GATA2	0.623
GCUCGGUGGAAAAACGUGATT against SCN3A	-0.0556
CUCUGAUUAUCAUGAGAUATT against SRGAP2	0.0323
GCUCUGUAAUAGUCGACUATT against TOPBP1	0.0888
CCUCCUCUGCUUAUCGUAUTT against GLT8D1	1.22 (active)
